# Shown are actives, neighbours in structure and some others; about 8% of the full set was active somewhere.
# HCV inh: blocks hepatitis C virus | Huh7.5.1 HCVcc-Cre infection, luciferase reporter, 44 h | Potency, µM (highest dose often 41.8 µM), inactives show top-dose activity change, negative = inhibition, usual class: inhibitors | 340,000 compounds, 3.4% hits; active = well fitted inhibition curve with a large enough effect; inconclusive = small, poorly fitted or top-dose-only effect, or another doubt; inactive = no such curve, though single readings can be large or run the other way; also: potency is read from the fitted curve at half-maximal effect; % is scaled to controls: 0 for no effect and ±100 for the full control effect
#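 A cell-based infection assay in which seeded cells (1,000 per well) receive test compound after 4 h, are inoculated with HCVcc-Cre at approximately 0.5 moi, and are incubated 44 h before luminescence detection.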
# HCMV antiviral: inhibitors of human cytomegalovirus | activity change, negative = inhibition, % at 57.5 µM | HFF cells, HCMV-luciferase reporter, 72 h; hits give low values | 410,000 compounds, 4.5% hits; in the data active = activity change below about -60%; inconclusive = no clear call, values can overlap the other calls; inactive = above about -39%; also: % is scaled to controls: 0 for no effect and ±100 for the full control effect
#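 Steps: HFFs plated, 16 h 37C; compounds added; HCMV-luciferase added to MOI 1 PFU/cell; 72 h 37C; OneGlo reagent, 5 min room temperature; luminescence read, normalized to controls.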
# SARS PLP yeast: inhibitors of SARS-CoV papain-like protease in yeast; AID 485353; S. cerevisiae expressing SARS-CoV PLpro, growth rescue; Potency, µM (titrated, usually from 32.9 µM), inactives show at the highest dose activity, positive = growth rescue, hits mostly activators; 330,000 compounds, 0.19% hits; calls by dose curve; also: potency is read from the fitted curve at half-maximal effect; 0% is about no effect; nearly all actives have a fitted effect of over 55% in size
# Marburg entry inh: Marburg virus entry inhibition | Marburg virus pseudotyped entry inhibition, cell reporter | Potency, µM (titrated, usually from 37.8 µM), inactives show at the highest dose activity change, negative = inhibition, actives largely listed as inhibitors | 300,000 compounds, 1.8% hits | AID 540276; calls by dose curve; tested in HEK293 cells; also: potency is read from the fitted curve at half-maximal effect; % is scaled to controls: 0 for no effect and ±100 for the full control effect
# Lassa entry inh: inhibitors of Lassa virus binding or cell entry | Potency, µM (series often up to 37.9 µM), for inactives: top-dose activity change, negative = inhibition, most hits filed as inhibitors | Lassa virus pseudotype entry inhibition, cell reporter | 300,000 compounds, 1.2% hits; calls by dose curve; tested in HEK293 cells; also: potency is read from the fitted curve at half-maximal effect; % is scaled to controls: 0 for no effect and ±100 for the full control effect; nearly all actives have a fitted effect of over 50% in size
# FMDV antiviral: antivirals against foot and mouth disease virus; FMDV antiviral cell-based qHTS; Potency, µM (titrated, usually from 57.9 µM), without a hit: at the top dose activity change, negative = inhibition, hits mostly inhibitors; 410,000 compounds, 1.2% hits; AID 1159524; calls by dose curve; tested in HEK293T cells; also: read-out not given here; potency is read from the fitted curve at half-maximal effect; % is scaled to controls: 0 for no effect and ±100 for the full control effect; nearly all actives have a fitted effect of over 45% in size
# An asterisk follows results filed as active; ? = inconclusive; nt = no result given; [ ] = remark or other dose.
SMILES,HCV inh,HCMV antiviral,SARS PLP yeast,Marburg entry inh,Lassa entry inh,FMDV antiviral
CC(C)CCNC(=O)COc1ccc(N(C)S(=O)(=O)c2ccc(F)cc2)cc1,-7%,-87*,2%,?,?,-6%
COc1ccc(S(=O)(=O)N2CCCCCC2)cc1NC(=O)CN(C)Cc1ccc2c(c1)OCO2,11µM*,?,0%,nt,nt,-15%
CCS(=O)(=O)c1ncc(Cl)c(C(=O)N(Cc2ccccc2)c2ccc(OC)cc2)n1,nt,-99*,nt,?,?,11µM*
COc1ccc2cc(CNCc3ccccc3Cl)c(N3CCCC(CO)C3)nc2c1 (stereo not given),nt,nt,nt,nt,nt,26%
Cc1cccc(CS(=O)(=O)c2ncc(Cl)c(C(=O)NCc3ccc4c(c3)OCO4)n2)c1,1%,-78*,4%,nt,nt,32µM*
CC=CCCN1C=C(C(C)=O)C(c2ccccc2)NC1=O (stereo not given),nt,nt,nt,-22%[14.2 µM],nt,nt
O=S(=O)(Cc1ccccc1)Nc1ccccc1,3%,1,3%,nt,nt,7%
O=C(COC(=O)c1cc(-c2ccccc2)nc2c(Cl)cccc12)c1ccc(F)cc1,nt,-24,nt,3%[46.1 µM],-25%[46.1 µM],0%
Cc1ccc(C(=O)/C=C2\NCC(C)NC2=O)cc1 (stereo not given),-2%,-18,-7%,5.6µM*,8.9µM*,-72%
COC(=O)C(=C/C(C)=C/c1cccnc1)C(=O)OC,-20%,?,-2%,?,-18%[46.1 µM],22µM*
O=c1[nH]c2cc3c(cc2cc1C(c1nnnn1C1CCCCC1)N1CCSCC1)OCCO3 (stereo not given),10%,-107*,15%,?,?,24%
CC1(C)Cc2ccccc2-c2nnc(SCC(=O)Nc3nc4ccccc4s3)n21,-2%,-83*,4%,-27%,1%,?
COc1ccc2cc3cc(C(=O)NCCC(C)C)oc3nc2c1,?,-38,-1%,10%,3.5µM*,7%
CCn1c(C)cc(/C=C2/SC(=O)N(C(C)C(=O)OC)C2=O)c1C (stereo not given),?,-13,0%,?,?,-12%
CCCOc1cccc(-c2nn(-c3ccccc3)cc2/C=C(\C#N)C(=O)NCCCn2ccnc2)c1,?,-19,-15%,?,-14%,-9%
COc1ccccc1N1CCN(CCCNC(=O)Nc2ccccc2C)CC1,18%,-27,-6%,-5%,5%,-14%
O=C(Nc1ccc(SC(F)F)cc1)c1ccc2nccnc2c1,3.5µM*,-78*,-14%,?,9%,nt
COc1ccc(C2=Nc3ccccc3N(C(=O)c3ccc4c(c3)OCO4)C2C(=O)NCc2ccccc2)cc1 (stereo not given),nt,-71*,nt,nt,nt,21%
COc1ccc(-c2ocnc2C(=O)NCc2nn(-c3ccccc3)nc2C)cc1,2.5µM*,?,0%,nt,nt,-50%
COc1ccc(C(=O)NNC(=O)c2ccccn2)cc1,0%,-84*,-73%,?,?,1.8µM*
C[C@@H]1C(=O)N(C)C(=O)c2nc[nH]c21,nt,nt,nt,4%,nt,nt
Cc1ccc(C(=O)N/C(=C\c2ccc(-c3cc(Cl)ccc3Cl)o2)C(=O)NCc2cccnc2)cc1,10µM*,-4,2%,?,11µM*,-5%
On1ccccc1=S,6.3µM*,-99*,nt,nt,nt,?
COc1ccc(O)c(C2Nc3ccccc3-n3c(-c4ccccc4)c4c(=O)n(C)c(=O)n(C)c4c32)c1 (stereo not given),nt,?,nt,2%[46.1 µM],10%[46.1 µM],40µM*
O=C(Nc1ccccn1)C1CCN(S(=O)(=O)c2ccc3c(c2)OCCCO3)CC1,4%,?,8%,?,2%,?
COc1ccccc1NC(=O)Nc1cnccn1,-13%,-15,0%,19%[46.1 µM],?,-1%
COc1ccc(S(=O)(=O)NCC(c2ccco2)S(=O)(=O)c2cccs2)cc1F (stereo not given),nt,?,nt,nt,-9%[46.1 µM],58%
CCn1nc(C)c(NC(=O)c2ccc(Br)o2)c1C,18%,?,1%,-4%,-3%,2%
C=CCOCCN1C(=O)C2C(c3ccccc3)C=CC(c3ccccc3)C2C1=O (stereo not given),-6%,-38,nt,?,24%,?
